# The full data set covers some 8,800 targets. This sample favours those with a hit. About 0.5% of all pairs of compound and target were hits. A number with no mark means an inactive call.
# Key:
# Experiment in all cases: log2 fold change, soluble protein after heating vs DMSO (PISA); higher = thermal stabilisation; K562 lysate, 10 uM; active = over 0.2 and 3.5 SD of the protein, either way, in both replicates (recomputed)
# erlotinib = compound: C#Cc1cccc(Nc2ncnc3cc(OCCOC)c(OCCOC)cc23)c1 [erlotinib]
# Procedure, shortened: (§1)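 Values give the log-two fold change in thermal stability against solvent controls, from duplicates. Crude K562 extract at 1 mg/mL protein, made by dounce homogenisation in PBS pH 7.4 with 1 mM MgCl2, was treated with 10 μM compound for 30 min. After 3 min heating across 48°C-58°C, aliquots were pooled, adjusted to 0.5% NP-40 at 4°C and centrifuged at 21,000xg for 90 min. The supernatant was measured by TMTpro 16plex LC-MS/MS with channel sums equalised.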
# [1] = compound: C/C(=N\NC(=O)C1=CC(=CC=C1)S(=O)(=O)N2CCOCC2)/C3=C(C=CC(=C3)Cl)O
# Procedure, shortened: as §1
# [2] = compound: C1=CC(=CC=C1C2=NC3=C(N2)C=C(C=C3)C(=O)N)OC4=CC=C(C=C4)Cl
# Procedure, shortened: as §1
# [3] = compound: C1=CC2=C(C=CC(=C2)/C=C\3/C(=O)NC(=NCC4=CC=CS4)S3)N=C1
# Procedure, shortened: as §1
# [4] = compound: C1=CC2=NC=CN=C2C=C1/C=C/3\C(=O)NC(=O)S3
# Procedure, shortened: as §1
# [5] = compound: C1=CC=C(C=C1)C2=NC(=C(N2)C3=CC=NC=C3)C4=CC(=C(C=C4)Cl)O
# Procedure, shortened: as §1
# [6] = compound: C1=CC=C2C(=C1)C3=NNC4=CC=CC(=C43)C2=O
# Procedure, shortened: as §1
# [7] = compound: C1CCN(C1)C(=O)NC2=CC=CC(=C2)NC3=NC=C(C(=N3)NCCC4=CN=CN4)Br
# Procedure, shortened: as §1
# [8] = compound: C1CN(CCC1(CC2=CC=C(C=C2)Cl)N)C3=NC=NC4=C3C=CN4
# Procedure, shortened: as §1
# IRAK-1-4 Inhibitor I = compound: C1COCCN1CCN2C3=CC=CC=C3N=C2NC(=O)C4=CC(=CC=C4)[N+](=O)[O-] [IRAK-1-4 Inhibitor I]
# Procedure, shortened: as §1
# UniProt Q15418, sequence (Q15418 whole entry, looked up): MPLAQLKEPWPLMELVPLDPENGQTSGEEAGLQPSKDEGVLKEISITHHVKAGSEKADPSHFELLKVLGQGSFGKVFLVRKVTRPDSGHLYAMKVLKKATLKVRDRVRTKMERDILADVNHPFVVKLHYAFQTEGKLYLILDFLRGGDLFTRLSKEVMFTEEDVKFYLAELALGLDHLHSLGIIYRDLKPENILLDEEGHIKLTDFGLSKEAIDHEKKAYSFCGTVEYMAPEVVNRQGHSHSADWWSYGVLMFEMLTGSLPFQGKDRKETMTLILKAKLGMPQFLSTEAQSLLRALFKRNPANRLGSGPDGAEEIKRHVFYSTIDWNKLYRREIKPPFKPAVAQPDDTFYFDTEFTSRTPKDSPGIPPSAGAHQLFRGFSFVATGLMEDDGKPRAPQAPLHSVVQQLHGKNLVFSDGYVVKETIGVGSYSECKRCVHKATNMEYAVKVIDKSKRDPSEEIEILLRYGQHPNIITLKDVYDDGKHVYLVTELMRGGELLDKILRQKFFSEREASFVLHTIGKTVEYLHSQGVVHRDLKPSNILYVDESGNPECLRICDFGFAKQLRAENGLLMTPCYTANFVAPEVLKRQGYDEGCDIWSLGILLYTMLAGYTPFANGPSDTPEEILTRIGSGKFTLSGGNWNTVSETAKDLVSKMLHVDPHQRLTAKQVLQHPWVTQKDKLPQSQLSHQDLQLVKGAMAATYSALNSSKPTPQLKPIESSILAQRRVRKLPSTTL
# UniProt Q14644, sequence (Q14644 whole entry, looked up): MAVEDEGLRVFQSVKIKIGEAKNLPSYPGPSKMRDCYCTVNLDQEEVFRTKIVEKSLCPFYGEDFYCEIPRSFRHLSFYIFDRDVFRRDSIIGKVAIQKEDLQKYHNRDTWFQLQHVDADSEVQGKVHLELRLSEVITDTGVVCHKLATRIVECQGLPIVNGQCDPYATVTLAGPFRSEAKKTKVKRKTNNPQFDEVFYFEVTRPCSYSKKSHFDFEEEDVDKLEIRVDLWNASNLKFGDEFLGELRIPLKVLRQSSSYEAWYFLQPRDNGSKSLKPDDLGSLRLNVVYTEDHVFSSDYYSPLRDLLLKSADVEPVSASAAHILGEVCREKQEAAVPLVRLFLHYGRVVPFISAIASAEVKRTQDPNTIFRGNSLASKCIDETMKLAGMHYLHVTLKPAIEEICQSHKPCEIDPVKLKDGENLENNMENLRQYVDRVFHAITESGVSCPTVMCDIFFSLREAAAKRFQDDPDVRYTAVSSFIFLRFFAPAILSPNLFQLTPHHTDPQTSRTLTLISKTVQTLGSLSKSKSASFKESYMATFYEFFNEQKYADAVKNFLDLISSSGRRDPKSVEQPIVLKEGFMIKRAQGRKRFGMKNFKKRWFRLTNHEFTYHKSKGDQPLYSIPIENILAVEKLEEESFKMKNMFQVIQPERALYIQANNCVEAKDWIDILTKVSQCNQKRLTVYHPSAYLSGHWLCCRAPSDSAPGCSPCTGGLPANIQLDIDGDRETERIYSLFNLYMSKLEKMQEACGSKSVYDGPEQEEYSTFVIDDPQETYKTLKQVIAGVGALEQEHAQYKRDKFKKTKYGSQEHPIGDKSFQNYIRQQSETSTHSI
# UniProt Q15404, sequence (Q15404 whole entry, looked up): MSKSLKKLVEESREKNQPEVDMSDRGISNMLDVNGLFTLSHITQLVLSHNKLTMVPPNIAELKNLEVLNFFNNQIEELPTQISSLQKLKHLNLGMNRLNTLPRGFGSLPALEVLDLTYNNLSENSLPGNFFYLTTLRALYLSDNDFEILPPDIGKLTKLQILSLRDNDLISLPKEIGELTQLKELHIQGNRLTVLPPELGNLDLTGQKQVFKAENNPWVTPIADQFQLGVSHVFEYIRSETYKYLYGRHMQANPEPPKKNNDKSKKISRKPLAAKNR
# UniProt Q6PCD5, sequence (Q6PCD5 whole entry, looked up): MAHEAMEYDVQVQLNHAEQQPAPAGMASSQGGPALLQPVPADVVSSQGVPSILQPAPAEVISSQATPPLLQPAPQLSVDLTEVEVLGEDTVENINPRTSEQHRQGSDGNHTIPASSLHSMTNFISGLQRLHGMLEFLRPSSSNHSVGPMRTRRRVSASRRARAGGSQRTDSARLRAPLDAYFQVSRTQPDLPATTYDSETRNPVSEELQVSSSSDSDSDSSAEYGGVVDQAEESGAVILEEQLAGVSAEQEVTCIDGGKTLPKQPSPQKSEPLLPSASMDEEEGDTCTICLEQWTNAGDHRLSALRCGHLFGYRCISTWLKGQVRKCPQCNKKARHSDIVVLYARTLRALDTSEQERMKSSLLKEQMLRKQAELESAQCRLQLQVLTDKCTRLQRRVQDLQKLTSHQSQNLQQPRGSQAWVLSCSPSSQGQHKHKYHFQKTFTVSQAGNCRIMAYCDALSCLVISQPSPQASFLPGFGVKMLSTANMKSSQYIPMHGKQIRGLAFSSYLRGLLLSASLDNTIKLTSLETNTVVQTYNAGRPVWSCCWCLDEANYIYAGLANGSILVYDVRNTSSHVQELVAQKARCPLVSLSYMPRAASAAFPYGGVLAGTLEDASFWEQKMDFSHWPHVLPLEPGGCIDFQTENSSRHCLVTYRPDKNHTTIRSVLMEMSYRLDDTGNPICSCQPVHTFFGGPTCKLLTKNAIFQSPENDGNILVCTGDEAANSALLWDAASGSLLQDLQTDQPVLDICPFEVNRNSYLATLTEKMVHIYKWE
# UniProt Q9H1K0, sequence (Q9H1K0 whole entry, looked up): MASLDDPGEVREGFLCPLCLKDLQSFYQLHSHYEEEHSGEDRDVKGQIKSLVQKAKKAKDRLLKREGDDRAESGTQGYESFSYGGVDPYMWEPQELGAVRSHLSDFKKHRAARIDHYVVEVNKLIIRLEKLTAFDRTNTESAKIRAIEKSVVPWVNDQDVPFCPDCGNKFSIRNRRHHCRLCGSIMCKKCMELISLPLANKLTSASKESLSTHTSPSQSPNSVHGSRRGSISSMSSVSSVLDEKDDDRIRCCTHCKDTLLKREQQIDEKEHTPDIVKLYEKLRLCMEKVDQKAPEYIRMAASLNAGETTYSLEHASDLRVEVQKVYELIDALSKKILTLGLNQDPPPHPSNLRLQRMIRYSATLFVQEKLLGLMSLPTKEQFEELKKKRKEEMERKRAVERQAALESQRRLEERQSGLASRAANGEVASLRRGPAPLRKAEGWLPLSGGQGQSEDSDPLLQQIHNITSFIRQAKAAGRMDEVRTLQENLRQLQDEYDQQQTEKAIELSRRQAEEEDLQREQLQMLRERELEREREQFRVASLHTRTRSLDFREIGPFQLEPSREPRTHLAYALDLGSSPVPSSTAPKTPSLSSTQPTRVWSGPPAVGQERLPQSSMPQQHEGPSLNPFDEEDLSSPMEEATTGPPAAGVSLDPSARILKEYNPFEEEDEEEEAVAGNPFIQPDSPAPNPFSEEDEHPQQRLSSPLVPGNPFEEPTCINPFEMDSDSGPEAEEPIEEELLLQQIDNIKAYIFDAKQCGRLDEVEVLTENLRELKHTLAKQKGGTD
# UniProt Q8WZA2, sequence (Q8WZA2 whole entry, looked up): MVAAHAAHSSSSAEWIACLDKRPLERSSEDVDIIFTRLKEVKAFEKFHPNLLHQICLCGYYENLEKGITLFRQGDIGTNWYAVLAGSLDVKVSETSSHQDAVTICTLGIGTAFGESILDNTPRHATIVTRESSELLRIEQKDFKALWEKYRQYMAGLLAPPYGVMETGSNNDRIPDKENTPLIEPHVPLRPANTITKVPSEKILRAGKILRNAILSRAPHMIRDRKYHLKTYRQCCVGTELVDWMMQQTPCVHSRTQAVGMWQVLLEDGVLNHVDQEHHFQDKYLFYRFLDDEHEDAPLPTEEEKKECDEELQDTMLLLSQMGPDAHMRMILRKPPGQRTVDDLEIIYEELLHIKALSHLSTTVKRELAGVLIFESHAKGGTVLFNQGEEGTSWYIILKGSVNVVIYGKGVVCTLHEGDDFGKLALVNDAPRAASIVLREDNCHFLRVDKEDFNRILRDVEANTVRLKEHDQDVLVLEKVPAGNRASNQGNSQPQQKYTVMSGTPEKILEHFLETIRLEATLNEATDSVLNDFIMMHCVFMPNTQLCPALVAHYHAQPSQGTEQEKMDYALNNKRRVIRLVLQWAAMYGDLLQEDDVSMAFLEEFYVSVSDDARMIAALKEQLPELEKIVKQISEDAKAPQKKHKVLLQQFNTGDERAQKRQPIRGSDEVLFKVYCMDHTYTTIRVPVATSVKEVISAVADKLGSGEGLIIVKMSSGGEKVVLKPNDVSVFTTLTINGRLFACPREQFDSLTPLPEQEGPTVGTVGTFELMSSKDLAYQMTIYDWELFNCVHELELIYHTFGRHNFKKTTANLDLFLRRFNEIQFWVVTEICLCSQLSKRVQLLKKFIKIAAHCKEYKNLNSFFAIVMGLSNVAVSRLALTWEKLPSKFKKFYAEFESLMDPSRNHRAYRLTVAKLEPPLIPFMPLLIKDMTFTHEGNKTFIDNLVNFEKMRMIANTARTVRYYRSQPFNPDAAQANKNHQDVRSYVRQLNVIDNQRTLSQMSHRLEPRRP
# UniProt Q16576, sequence (Q16576 whole entry, looked up): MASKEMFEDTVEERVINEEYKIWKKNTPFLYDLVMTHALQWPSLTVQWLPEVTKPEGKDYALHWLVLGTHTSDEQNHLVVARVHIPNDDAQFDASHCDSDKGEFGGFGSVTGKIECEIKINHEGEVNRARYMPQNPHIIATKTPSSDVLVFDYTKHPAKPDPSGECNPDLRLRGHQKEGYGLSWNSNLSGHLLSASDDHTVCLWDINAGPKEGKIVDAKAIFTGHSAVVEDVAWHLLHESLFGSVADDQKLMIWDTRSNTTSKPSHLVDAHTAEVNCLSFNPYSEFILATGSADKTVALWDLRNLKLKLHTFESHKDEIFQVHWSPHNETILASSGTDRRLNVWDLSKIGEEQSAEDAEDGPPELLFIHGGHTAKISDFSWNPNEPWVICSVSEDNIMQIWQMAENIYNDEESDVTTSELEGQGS
# UniProt Q9H0U4, sequence (Q9H0U4 whole entry, looked up): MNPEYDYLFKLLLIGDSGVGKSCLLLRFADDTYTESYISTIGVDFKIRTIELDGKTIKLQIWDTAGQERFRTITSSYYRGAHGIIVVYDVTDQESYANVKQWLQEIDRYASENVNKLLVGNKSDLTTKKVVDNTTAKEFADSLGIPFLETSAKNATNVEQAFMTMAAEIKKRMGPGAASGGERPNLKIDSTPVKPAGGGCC
Target,log2 fold change (erlotinib),log2 fold change [1],log2 fold change [2],log2 fold change [3],log2 fold change [4],log2 fold change [5],log2 fold change [6],log2 fold change [7],log2 fold change [8],log2 fold change (IRAK-1-4 Inhibitor I)
RPL8 (UniProt P62917),0.001,-0.307,-0.024,-0.025,-0.026,0.007,0.109,0.019,-0.085,-0.005
RAI14 isoform 2 (UniProt Q9P0K7),0.015,0.006,-0.007,0.004,0.001,0.021,0.02,0,-0.018,-0.028
RBM23 isoform 2 (UniProt Q86U06),-0.056,0.007,0.012,-0.106,0.148,-0.052,0.001,-0.175,0.091,-0.004
RDH10 (UniProt Q8IZV5),0.043,0.001,-0.019,0.087,-0.028,-0.022,-0.013,0.024,-0.023,0.001
RALA (UniProt P11233),0.007,-0.146,-0.035,-0.04,0.031,-0.012,0.003,-0.016,0.002,0.04
RECQL5 (UniProt O94762),0.046,-0.093,0.282,0.083,0.005,-0.002,0.012,-0.062,0.036,0.006
RECQL4 (UniProt O94761),-0.041,0.023,-0.025,0.195,-0.081,0.018,-0.039,-0.035,0.013,0.015
RNASEH2B (UniProt Q5TBB1),-0.01,0.006,-0.024,0.019,-0.011,0.009,0.024,-0.01,-0.041,-0.003
RNPS1 (UniProt Q15287),-0.008,-0.105,0.025,-0.151,-0.005,-0.006,0.027,-0.016,-0.073,0.023
RSU1 (UniProt Q15404),0.017,0.006,-0.039,-0.052,-0.011,-0.003,0.017,0.009,-0.027,0
RBSN (UniProt Q9H1K0),-0.067,-0.215,0.004,-0.014,-0.004,0.005,0.043,0.015,0.063,0.025
RPS4X (UniProt P62701),-0.016,0.014,-0.012,-0.012,-0.018,-0.002,-0.005,0.017,0.004,0.03
RPN2 (UniProt P04844),0,0.014,-0.055,0.022,0.021,0,-0.049,-0.007,0.006,0.007
RASA3 (UniProt Q14644),0.02,-0.089,0.045,-0.001,0.046,0.021,0.004,-0.043,-0.005,0.02
RIOK2 (UniProt Q9BVS4),-0.018,-0.045,-0.015,0.07,0.038,0.029,0.395 (active),-0.01,-0.019,-0.005
SEH1L isoform 1 (UniProt Q96EE3),-0.008,0.082,-0.001,-0.023,0.014,-0.015,-0.012,-0.025,0.026,0.031
RPS26P11 (UniProt Q5JNZ5),-0.028,-0.021,-0.015,-0.01,0.039,0.005,-0.046,-0.045,0.008,0.001
RPS6KA1 (UniProt Q15418),0.001,-0.064,0.006,-0.029,0.04,0.13,0.509 (active),-0.009,0.06,-0.036
REL isoform 2 (UniProt Q04864),0.022,-0.005,-0.048,0.016,-0.017,0.037,-0.019,-0.011,-0.02,0.019
RPS29 (UniProt P62273),0.088,0.023,0.018,-0.064,-0.026,0.017,0.051,0.018,-0.037,0.046
RABEPK (UniProt Q7Z6M1),-0.01,0.014,0.012,0.004,0.032,0.007,-0.024,-0.03,-0.032,0.014
RAB1B (UniProt Q9H0U4),-0.009,-0.005,0.011,0.019,-0.002,0.005,-0.008,0.014,0.003,0.055
RBBP7 isoform 2 (UniProt Q16576),-0.036,0.046,-0.036,-0.03,-0.013,-0.002,0.055,0.041,-0.026,-0.006
RPTOR (UniProt Q8N122),0.032,0.002,0.062,0.013,0.017,-0.002,-0.002,-0.036,-0.015,0.003
RETREG2 (UniProt Q8NC44),-0.08,0.036,-0.115,-0.055,0.049,0.035,-0.063,0.022,0.075,0.106
RAPGEF4 (UniProt Q8WZA2),0.181,0.057,0.049,-0.016,-0.019,-0.092,-0.195,-0.043,0.12,0.184
RAB8B (UniProt Q92930),0.013,-0.042,0.049,0.113,0.004,0.034,0.125,0,-0.006,0.035
RFWD3 (UniProt Q6PCD5),-0.12,0.005,0.048,-0.061,0.062,0.029,-0.039,-0.086,0.053,0.054
RPL27 (UniProt P61353),0.002,-0.02,-0.04,-0.033,0.011,0.011,0.03,0.052,-0.014,-0.014
RBM5 (UniProt P52756),0.095,-0.042,0.054,0.006,-0.006,0.015,-0.121,-0.021,-0.001,-0.023
